Compound activity deposited in PubChem by National Center for Advancing Translational Sciences (NCATS).
Shown are actives, neighbours in structure and some others; about 6% of the full set was active somewhere.
D1 potentiator: human D1 dopamine receptor positive modulation | P21728 | HEK293 TREx D1 cells, calcium flux, dopamine EC20 potentiation | potentiation, % at 10 µM | actives 0.036% (n = 360,000); in the data active means potentiation above about 30%; further: 0% is about no effect
Target sequence (P21728 whole entry, looked up): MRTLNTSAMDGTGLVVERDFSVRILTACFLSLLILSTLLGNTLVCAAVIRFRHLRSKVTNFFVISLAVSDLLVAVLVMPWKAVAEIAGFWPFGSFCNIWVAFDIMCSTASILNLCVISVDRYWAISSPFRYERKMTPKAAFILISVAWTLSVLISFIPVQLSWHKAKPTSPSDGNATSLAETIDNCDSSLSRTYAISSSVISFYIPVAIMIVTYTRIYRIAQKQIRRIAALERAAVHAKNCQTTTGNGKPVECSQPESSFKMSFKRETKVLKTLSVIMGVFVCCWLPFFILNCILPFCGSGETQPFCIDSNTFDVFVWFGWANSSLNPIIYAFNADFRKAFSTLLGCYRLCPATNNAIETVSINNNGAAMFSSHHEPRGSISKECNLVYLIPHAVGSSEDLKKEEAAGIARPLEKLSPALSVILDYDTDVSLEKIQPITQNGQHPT
DRD3 antagonist: D3 dopamine receptor (human) antagonism. P35462. D3R cells, DiscoveRx beta-arrestin luminescence, antagonist mode; stronger effect = lower value. max response, negative = inhibition, %. actives 2.5% (n = 360,000). AID 652054; in the data active means max response below about -50%; inconclusive means no clear call, values can overlap the other calls; further: on the % scale 0 is the no-effect control and ±100 the full control effect
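Cells plated overnight at 1500 cells/well, then exposed to library compounds with dopamine controls for 90 minutes at 37 degrees C. DiscoveRx reagent added for 30–60 minutes at room temperature; luminescence read, quantitative HTS format.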
DRD3 agonist: activates the human D3 dopamine receptor; P35462; D3R DiscoveRx beta-arrestin cells, luminescence, 90 min; max activation, %; actives 0.58% (n = 410,000); AID 652048; in the data active means max activation above about 30%; further: 0% is about no effect
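Cells at 1500/well, incubated overnight, then treated with pinned compounds (dopamine as control) for 90 min at 37 degrees C. DiscoveRx reagent added for 30 - 60 minutes at room temperature; luminescence read.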
D1 agonist: human D1 receptor agonism; P21728; HEK293 T-REx D1 cells, calcium flux, agonist mode; activation, % at 2 µM; actives 1% (n = 360,000); AID 504660; in the data active means activation above about 30%; further: 0% is about no effect
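Inducible HEK293 T-REx D1 cells, force-coupled to calcium signalling, were plated at 4000 cells/well with tetracycline and held overnight at 30 C. After no-wash calcium dye loading, compound-evoked calcium rise over 180 s flagged agonists.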
D1 antagonist: antagonists of human D1 dopamine receptor. P21728. HEK293 TREx D1 cells, calcium flux, dopamine EC80; stronger effect = lower value. activity change, negative = inhibition, % at 10 µM. actives 3.2% (n = 360,000). AID 504652; in the data active means activity change below about -30%; further: on the % scale 0 is the no-effect control and ±100 the full control effect
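Compound effects on dopamine-evoked calcium signalling were measured in tetracycline-induced HEK293 Trex D1 cells. Dopamine at EC80 followed a 180 s compound pre-read, and fluorescence was tracked kinetically for 180 s more.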
* = called active by the depositor; ? = inconclusive; · = no result given; + = active, no number.

SMILES | D1 potentiator | DRD3 antagonist | DRD3 agonist | D1 agonist | D1 antagonist
COc1ccc(C2C=C(c3ccc(Cl)c(Cl)c3)Nc3ncnn32)cc1 (centres undefined) | -3.0 | · | 5.5 | 48.3* | 5.3
Cc1ccc(C(=O)NC(=S)Nc2cccc(NC(=O)c3ccccc3Cl)c2)cc1[N+](=O)[O-] | 16.9 | ? | -15.5 | 5.3 | -9.8
Cc1ccc(C(=O)NCCC(=O)N2CCOCC2)cc1 | -5.5 | -13.5 | -1.0 | 1.5 | -36.9*
CCN(CC)S(=O)(=O)c1cccc(C(=O)N/N=C2\CCCC(=O)C2)c1 | -2.1 | -9.4 | 3.3 | 38.4* | 20.7
CCCCCc1ccc(OCCCC[n+]2cccc(C)c2)c(CCCCC)c1 | -4.2 | -24.9 | -11.8 | 3.9 | 15.3
COc1ccc(N2C(=O)CS(=O)(=O)C23C(=O)N(Cc2ccccc2F)c2ccccc23)cc1Cl (centres undefined) | 1.9 | · | -3.0 | 8.6 | -8.6
CCc1ccccc1OCC(=O)NCC1COc2ccccc2O1 (centres undefined) | · | -10.5 | -3.9 | · | ·
O=[N+]([O-])c1ccc(N2CCN(Cc3ccccc3)CC2)c2c1no[n+]2[O-] | · | -74.0* | -12.6 | · | ·
CC12CC3CC(C1)CC(C(=O)NNC(=O)c1ccncc1)(C3)C2 | · | 3.1 | 5.8 | · | ·
O=C(CNC(=O)c1ccccc1)N[C@@H](C(=O)Nc1cc(C(F)(F)F)ccc1Cl)c1ccccc1 | 7.8 | · | · | 2.6 | -19.7
CCC1CN(C(=O)N2CCC(C(=O)NCc3ccc(N(C)C)cc3)CC2)c2ccccc2O1 (centres undefined) | 0.9 | · | 8.0 | 3.4 | 10.4
O=C(NCc1ccccn1)c1c(O)c2cccc3c2n(c1=O)CC3 | 1.0 | -56.3* | -4.3 | 0.9 | 1.0
COc1ccc(C2=CC(c3ccc(C)cc3)n3nnnc3N2)cc1 (centres undefined) | 7.2 | -18.3 | 31.9* | 7.5 | 10.6
Cc1c(NC(=O)c2ccc(CN3CCc4ccccc4C3)cc2)c(=O)n(-c2ccccc2)n1C | -2.0 | -79.0* | -0.8 | -1.3 | 6.0
CCCCNC(=S)Nc1ccc2nc(N3CCN(CC)CC3)cc(C)c2c1 | -15.0 | 18.9 | -4.8 | 2.3 | -0.3
COc1ccc([C@H]2C[C@H](O)[C@@H](n3cc(-c4ccc(F)cc4)nn3)CN2C(=O)c2cccs2)cc1 | · | 5.1 | 71.0* | · | ·
CC(C)CC1NC(=O)N(CC(=O)Nc2cccc(Br)c2)C1=O (centres undefined) | -6.3 | -3.3 | 5.0 | -1.5 | -38.8*
COc1ccc2c(c1)c1c(c(=O)n(-c3cc(Cl)ccc3C)c(=O)n1Cc1ccc(F)cc1)n2C | -0.7 | · | 1.1 | 0.1 | -9.9
COc1ccc(N(C(=O)/C=C\C(=O)Nc2ccc(Cl)cc2)C(C(=O)NCc2ccco2)c2ccc(C)cc2)cc1 (centres undefined) | -0.3 | · | 1.4 | 6.8 | 24.7
Cc1ccccc1OCC(O)CN1CCCCC1 (centres undefined) | -0.3 | 4.4 | -8.0 | 5.9 | -8.8
NC(=S)NN=Cc1c[nH]c2nccnc12 | · | + | -31.5 | · | ·
O=C(Cc1ccccc1)NCCc1cccc(Cl)c1 | -8.1 | ? | -5.6 | 27.3 | -55.2*
Cc1ccc(CNC(=O)CN(c2ccc(C(C)C)cc2)S(=O)(=O)c2c(C)n[nH]c2C)cc1 | 5.0 | · | 2.6 | 1.0 | 19.5
CCc1ccc(N2CC(C(=O)N/N=C/c3cc([N+](=O)[O-])ccc3O)CC2=O)cc1 (centres undefined) | -1.9 | -62.9* | -12.5 | 1.5 | -0.2
CCCCC(CC(O)COCCC)c1n[nH]c(=S)n1-c1ccccc1 (centres undefined) | -2.5 | 6.7 | 6.5 | 4.7 | -44.7*
SMILES | D1 potentiator | DRD3 antagonist | DRD3 agonist | D1 agonist | D1 antagonist
CCOc1ccc(/C=C2\SC(=O)N(CCNC(=O)C3COc4ccccc4O3)C2=O)cc1OC (centres undefined) | -0.2 | 105.0 | 49.7* | 5.1 | 1.4
CCC(Cc1ccccc1)NC(=O)CN1C(=O)COc2ccc(S(=O)(=O)N3CCCCCC3)cc21 (centres undefined) | -5.2 | · | -9.8 | 3.3 | -0.6
CC(=O)Oc1cccc(N2C(=O)c3ccc(C(=O)O)cc3C2=O)c1 | -0.6 | -12.1 | -5.5 | 1.8 | 3.6
CCCCCCC(=O)N1C/C=C\C(c2ccc(OC)cc2)N(Cc2ccc(F)cc2)C(=O)[C@H]1Cc1ccccc1 (some centres undefined) | -1.9 | 0.0 | -11.1 | 12.5 | -35.1*
CC1CC(C)(C)CC2(C1)NC(=O)N(CC(=O)Nc1cc([N+](=O)[O-])ccc1F)C2=O (centres undefined) | -5.8 | 7.4 | -4.8 | 0.5 | -33.1*
CC(=O)Nc1ccc(OS(=O)(=O)c2c(C)cc(C)cc2C)cc1 | -1.6 | 27.7 | 1.6 | 4.3 | -66.3*
